These results are taken from paper PMC12136788.

Sequences and labels used below:
T1: UNK ZnF1-3 (human, UniProt Q9C0B0 31-174)
T1 sequence: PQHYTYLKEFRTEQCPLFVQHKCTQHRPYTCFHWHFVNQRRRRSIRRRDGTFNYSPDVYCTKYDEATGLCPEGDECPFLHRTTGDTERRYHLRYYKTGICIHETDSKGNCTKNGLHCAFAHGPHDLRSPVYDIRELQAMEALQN

B1: chr1:90180492:90180493:+_ENSG00000171488_ENST00000370454|hu_hu|motif|central (ssRNA)
RNA: GGGAGUUCUACAGUCCGACGAUCUUUCAUUUGCUCCCGGACGUCAGAAGGCAGAGUUUCAAACAGAGCAUCUUCGGCAACGGAACCAGCUCGCUUCAGAGCCCGACAGUCACCCAGUUCAGGAGGGAGGAUUUCAAAGUGAUUCAACAGAGGAUUGAGCAUCA
B2: chr1:39494447:39494448:+_ENSG00000168653_ENST00000372967|hu_mus|hu_hu_hu_mus_False|38_58 (ssRNA)
RNA: GGGAGUUCUACAGUCCGACGAUCGCACCGAGCGGCGUUCUUAUAGGGCUGUUCUGCGCUUAGGAACAUAAAGUGCCGAUCUAUGUUGAUGCCCAGCCUUUUCUGGAUGUCAAGGAAAGGCAUGGCUCUGCAGUGCCCUUGUCACAACAGAGGAUUGAGCAUCA
B3: 131003253_131003911_1761_CDS_ENSMUSG00000068267_ENSMUST00000089510|mouse|control|control (ssRNA)
RNA: GGGAGUUCUACAGUCCGACGAUCCAAGGGCCAAAGACUGGGCCAGAGAAAGGGAUCUGGGGAGGUGGAAAGCAGGCAGAGGCAGGCUCGGUUCUUCCUAGUCACGUGGACCAGAUCGUGUUCCAAAUGAAGGAUGUGACUCUGCAACAGAGGAUUGAGCAUCA
B4: chr7:7679991:7679992:-_ENSG00000106399_ENST00000396682|hu_hu|hu_hu_hu_mus_False|48_58 (ssRNA)
RNA: GGGAGUUCUACAGUCCGACGAUCUGGGAUGAAUCUUUUCCAGCUUCCCCACGAAGCACACGGGCCGGUCGAUAUACUGAGCUAGCAUGCCGGCGUUGACGCGCGCUUUGGGGAGCUGCAUUAUGUCCUCCAUGAUUCUGCCGCCAACAGAGGAUUGAGCAUCA
B5: chr7:75932113:75932114:+_ENSG00000106211_ENST00000248553|hu_hu|hu_hu_hu_mus_False|38_78 (ssRNA)
RNA: GGGAGUUCUACAGUCCGACGAUCCUGCGACCACUCAUCGGGCAACCGGGGCACCCCGAAGGCCUGGUCGAAGAGGCGGCUGUGUGCAGGGUACCAGCGGAAGGGGUGUUCCCAGCUCGGGCUCCGCAGCAGCGAGAAGGGCACCAACAGAGGAUUGAGCAUCA
B6: chr12:3264740:3264741:-_ENSMUSG00000020671_ENSMUST00000021001|mus_mus|FALSE|FALSE (ssRNA)
RNA: GGGAGUUCUACAGUCCGACGAUCCCAUAUCUGUAGCUUGAUCUUCUUUCCUUGUAGUUCCACUGUUUUGAUCUUAAAGUCUAUUCCUAUGGUGGAAAUAAAGGUGGUAUUGAAGGCAUCGUCCGAAAAACGAAAAAGGACGCACAACAGAGGAUUGAGCAUCA
B7: chr7:92085846:92085847:+_ENSG00000157259_ENST00000287957|hu_mus|FALSE|FALSE (ssRNA)
RNA: GGGAGUUCUACAGUCCGACGAUCGUUAAAACUGAGGCUUUAUACCUGCGAAGUAAGUAUGUCCCAGGUUUGGUUUUGUAACUACAAGUGGUUGGCAACUGUUUCCUUAAUAGUUAUCGCAGGAGUAGGUCCAACGUGAGUCCACAACAGAGGAUUGAGCAUCA
B8: chr21:34877999:34878000:-_ENSG00000159131_ENST00000381815|hu_hu|motif|central (ssRNA)
RNA: GGGAGUUCUACAGUCCGACGAUCGUCAAUUGCACUGUCAAAUUCUACACGAUUUUUAUACAGUUUAUGAUUAAUUACUCGGGUGGGAAUACCAGCUCUUUCCGCUUUAUCUAACCCAGCUACUGCGGCUUUGUUGGAGAUAACCAACAGAGGAUUGAGCAUCA
B9: chr2:179803060:179803061:+_ENSMUSG00000039086_ENSMUST00000041126|mus_mus|FALSE|FALSE (ssRNA)
RNA: GGGAGUUCUACAGUCCGACGAUCAUGUAAAAAAAAAAAAAAUCACCCAAUUCUCACUGUAUAAAACUUGUCCUUUUCAUUUGAAAGAACGUAAUAAAGUUAUUUGGAUUCAUUAAAAAUGCAGUGUGGAUUUCAGACUUCCCUCAACAGAGGAUUGAGCAUCA
B10: 72560208_72560328_3170_3pUTR_ENSMUSG00000056429_ENSMUST00000070524|mouse|control|control (ssRNA)
RNA: GGGAGUUCUACAGUCCGACGAUCUCCUAAAAAUUAGCGGAGAGUAUACCUAGAUAAUUUCUUUAAAAAAAAAAAAGUGGACUUCUGUGAUGAUAAAAAUGUUUUUAGUUUAUAGUGUGGAGUUUUCAGAUGAUUAGAGAAAGUCAACAGAGGAUUGAGCAUCA
B11: chr4:109959894:109959895:-_ENSMUSG00000028546_ENSMUST00000106598|mus_mus|FALSE|FALSE (ssRNA)
RNA: GGGAGUUCUACAGUCCGACGAUCGCUUCGACUCUUCUCUUAAAAUUUGCAAAGGUUUCAGAAUAUACUUAAAAAUGACUACUAUUGUUUUAUAUAUAUAUAUAUUAAAGAUCCACAGACCACAGUGUGGAUGAUUGUAAAGUACAACAGAGGAUUGAGCAUCA
B12: chr18:25531195:25531196:-_ENSG00000170558_ENST00000399380|hu_mus|motif|central (ssRNA)
RNA: GGGAGUUCUACAGUCCGACGAUCCUUUUUUUUUUUUUGUGUGUAAUUUUUUUGGUACAAAUUAUGUAAAACACUUGUGCGGAGAACUUUUACCCCUCCCCAAAACGAAACAAACAAAAAGAAAAUAAAAAAAUUUAAAAAAAACAACAGAGGAUUGAGCAUCA
B13: chr2:23028566:23028567:+_ENSMUSG00000026775_ENSMUST00000028117|mus_mus|FALSE|FALSE (ssRNA)
RNA: GGGAGUUCUACAGUCCGACGAUCGGUCUUCUGUGUAAGAGCUUGAGCUUUGAGAAAACCCUCUGCAAAACCAGUUUUAAAUGCAUCUUGGUGAGCUUCAGGUAUGUUUUUAGUUUUCAUAAGUUUGUCCAAACUCUCAAGAUCCAACAGAGGAUUGAGCAUCA
B14: chr19:15271055:15271056:-_ENSG00000074181_ENST00000263388|hu_mus|motif|central (ssRNA)
RNA: GGGAGUUCUACAGUCCGACGAUCAUAUAUAUUUUGUAAAAAAUAAUAAUAAUAAUAAGUUUGUUUAAAUGAAUUUGUCUCGGUACAAAAUGUAAAAAAGAAAAAAAUAAUAACUCACUCUUGUCAGAGUGUGAGACAAUGAGACAACAGAGGAUUGAGCAUCA
B15: chr22:28376736:28376737:-_ENSG00000100154_ENST00000397906|hu_hu|FALSE|FALSE (ssRNA)
RNA: GGGAGUUCUACAGUCCGACGAUCAUUUUAGAAUUACCUAAAAGAUACUUACUUAUCUAAAUUCUCCAACUAAACUCAGUACUAAUACGACUUUCAGCAUUUCCUUUCUUUAUAAAAUAAAUUAAUGGUUACCCCUAACUAGAUCAACAGAGGAUUGAGCAUCA
B16: chr4:109959894:109959895:-_ENSMUSG00000028546_ENSMUST00000106598|mus_mus|motif|central (ssRNA)
RNA: B11 RNA with U79G, A80G, U82G, A83G
B17: chr1:60041781:60041782:+_ENSMUSG00000041040_ENSMUST00000036540|mus_hu|mus_mus_mus_hu_False|38_58 (ssRNA)
RNA: GGGAGUUCUACAGUCCGACGAUCAAGUUUACAAUAGUAAAGUAAAUGCAGUAGUGGCAAAUUUUCUUUUAUUUUCCUUCCUAAAAGAAAAUCUUUAGAUCUCAGUUCUAGUCUUGGACAUAGUGAAAGCUAUAAAUUCUGACUCAACAGAGGAUUGAGCAUCA
B18: chr7:141450121:141450122:+_ENSG00000106028_ENST00000265304|hu_mus|hu_hu_hu_mus_True|8_98 (ssRNA)
RNA: GGGAGUUCUACAGUCCGACGAUCUCAUCCGUUCUAUUCCUUCUCUUUUGUCUGGUCACUCAGAAAUAUAAUGUUAUCAGCUAUGAUUGUUGUUGCUUGCCGCCUCACAUUGUUUUUAUCCAUGUACUCACCAUAGUCCACUUUCAACAGAGGAUUGAGCAUCA
B19: chr4:17845017:17845018:+_ENSG00000109805_ENST00000514176|hu_mus|hu_hu_hu_mus_False|48_108 (ssRNA)
RNA: GGGAGUUCUACAGUCCGACGAUCGCUUCCUAACUUAGUAUCUUCAUUAAGGAACUCUGCAAGGUUAAGUUUACUUUUCUGUAGCGCGCGGUUUUGGGCUCGUCUGGGUAAUCUCAUCUUCAUUUCUGAUGGUGGUUCAUGAUCCAACAGAGGAUUGAGCAUCA
B20: chr8:67197462:67197463:-_ENSMUSG00000031604_ENSMUST00000034015|mus_mus|FALSE|FALSE (ssRNA)
RNA: GGGAGUUCUACAGUCCGACGAUCUCCGAACUGACCAGUGUAUGUAAAAGGCUUAAAAGGCAACGUCAACUUCAGCCUCCUAUGGCAUGAAGUGGUGAGUUGUACAUUAAUACUUCCUCCAGUUCCCGAAACCUUUUGGUGAGGCAACAGAGGAUUGAGCAUCA
B21: chr5:150025729:150025730:+_ENSMUSG00000041264_ENSMUST00000121416|mus_mus|FALSE|FALSE (ssRNA)
RNA: GGGAGUUCUACAGUCCGACGAUCCACGAAGGCUCUCUUCUGAUCUUCUUUCCGAGGCUGAUUCUGUGCUGACCUGGCUGCUACUGUUUUAGAAGACGCUGUGGUUUCUCGUUUUCUCAAAUUAGAUGCCUGAGAUUUACCAGGCAACAGAGGAUUGAGCAUCA
B22: chr8:87797514:87797515:-_ENSMUSG00000031696_ENSMUST00000034131|mus_hu|motif|central (ssRNA)
RNA: GGGAGUUCUACAGUCCGACGAUCAUUAUGGAAUCCACCUGGUCUUGAGAGACAAUUUCUGUGUUAUAAUCCAGAACAUUACGGAGCACAUAACAACUCAUGCUCUUUCUGGACUCGUAGUCAAAGUACUCAAAGAGUGGGUGACAACAGAGGAUUGAGCAUCA

Residue numbers refer to the chain shown, from its start. Whole data set: some 24,000 sequences, median “enrichment r” near 0.99, cut for the highest 2% near 3.7. The sample holds the highest values, similar sequences and a random draw of the others, so the mix is not that of the screen.

This test concerns the target T1, UNK ZnF1-3. The test can be described thus: nsRBNS (natural sequence RNA bind-n-seq); RBNS binding buffer (assumed for nsRBNS): 25 mM Tris pH 7.5, 150 mM KCl, 3 mM MgCl2, 0.01% Triton X-100, 500 ug/ml BSA, 20 U/ml SUPERase-In, 4 C; UNK is unkempt and MSI1 is Musashi-1; names of the RNAs are library labels; protein concentration not given here; high values mean tight binding.
In the case of B1, the binding signal was found to be 3.35 enrichment R.
B2 displayed a binding signal of 0.477 enrichment R.
B3 displayed a binding signal of 1.29 enrichment R.
The result for B4 reads 0.406 enrichment R.
On to B5, for which the binding signal was found to be 0.969 enrichment R.
In the case of B6 it was 1.8 enrichment R; in that of B7, 0.838 enrichment R; in that of B8, 0.651 enrichment R.
In the case of B9 it was 5.86 enrichment R; in that of B10, 8.87 enrichment R.
In the case of B11 it was 4.13 enrichment R.
As for B12, the binding signal was 3.31 enrichment R.
B13 displayed a binding signal of 1.2 enrichment R.
With B14, the binding signal turned out to be 11.3 enrichment R.
B15 returned a binding signal of 1.4 enrichment R.
Consider B16, for which the binding signal was 3.36 enrichment R.
In the case of B17 it was 0.462 enrichment R; in that of B18, 0.398 enrichment R.
Turning to B19, the binding signal came out at 0.472 enrichment R.
The result for B20 reads 0.838 enrichment R; that for B21, 0.579 enrichment R.
In turn, B22 had a binding signal of 0.988 enrichment R.
